Mcl1-Noxa inh: Mcl-1/Noxa interaction inhibition; 1.5% of 220,000 active; TR-FRET Mcl-1/Noxa peptide binding, 2 h; Q07820; AID 1022; inhibition, % at 21.7 µM;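 active = compounds that cut the protein-peptide binding signal by more than 50% relative to plate controls in a single-dose test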;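 also: His-tagged Mcl-1 with rhodamine Noxa BH3 peptide and terbium anti-His antibody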
Target sequence (Q07820 whole entry, looked up): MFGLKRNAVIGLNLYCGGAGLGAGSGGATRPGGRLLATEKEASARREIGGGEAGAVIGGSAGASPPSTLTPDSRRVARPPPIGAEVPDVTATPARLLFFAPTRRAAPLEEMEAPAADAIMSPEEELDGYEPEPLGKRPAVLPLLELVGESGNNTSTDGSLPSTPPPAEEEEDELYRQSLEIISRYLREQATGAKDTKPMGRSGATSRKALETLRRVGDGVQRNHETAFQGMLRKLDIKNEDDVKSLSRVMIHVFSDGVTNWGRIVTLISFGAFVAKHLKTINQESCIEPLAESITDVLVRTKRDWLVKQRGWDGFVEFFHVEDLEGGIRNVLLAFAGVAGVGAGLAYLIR
Mcl-1 Bim block: disrupts Bim peptide binding to human Mcl-1; Q07820; Bead-based flow cytometry, Bim peptide-Mcl-1 binding; inhibition, % at 10 µM; 0.1% of 190,000 active; AID 1009; in the data active = inhibition above about 40%
MCL1 BIM primary: MCL1-BIM-BH3 interaction inhibition (human); GST-MCL1 / FITC-Bim-BH3 fluorescence polarization; inhibition, % at 10.9 µM; 0.68% of 320,000 active; AID 2057;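 active = inhibition above the mean inhibition of all tested compounds plus 3 SD, set per campaign, cut at about 40% in these data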;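 also: higher means more loss of mP so more displacement of Bim peptide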
Mcl1 Bid PPI: disrupts binding of human Mcl-1 to Bid peptide; Q07820; TR-FRET Mcl-1/Bid-Dy647 peptide binding, 1536-well; inhibition, % at 21.7 µM; 0.97% of 220,000 active;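 active = compounds that cut the binding signal by more than half at the single screening dose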;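 also: His-tagged Mcl-1 with europium anti-His antibody binding Bid BH3 peptide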
A number is an active result; n = inactive; x = no result shown. Shown are actives, neighbours in structure and some others; about 2% of the full set was active somewhere.

SMILES	Mcl1-Noxa inh	Mcl-1 Bim block	MCL1 BIM primary	Mcl1 Bid PPI
COc1cc(NS(=O)(=O)c2ccc(NC(=S)NC(=O)c3sc4ccccc4c3Cl)cc2)ncn1	55	n	n	n
CCOC(=O)C[n+]1c(C)sc2ccc(OC)cc21	53.8	n	n	n
CCN1C(=O)C2CCCCN2c2ccc(C(=O)NCCOC)cc21 (stereo unspecified)	x	x	n	x
COc1cc(CNc2ccc(O)cc2)cc(Br)c1OCc1ccccc1F	n	n	n	95.4
Cc1cc(-c2nnc3n2N=C(c2ccc(F)cc2)CS3)n[nH]1	n	x	n	n
CCSc1ncc(/C=N/Nc2ccc([N+](=O)[O-])cc2)n1C	80	n	n	n
Cc1ccc(NC(=S)NNc2ccc(C(=O)O)cc2[N+](=O)[O-])cc1C	x	x	n	x
COc1cc(/C=N/n2c(-c3n[nH]c4c3CCC4)n[nH]c2=S)ccc1O	n	x	n	n
CC1=C(SCCC#N)S/C(=C2\SC(C)=C(SCCC#N)S2)S1	74.4	n	n	96.1
O=c1[nH]c2cc3c(cc2cc1CN(Cc1cccnc1)Cc1nnnn1Cc1ccco1)OCCO3	n	n	44	n
CC1(C)CC(=O)C2=C(C1)OC(N)=C(C#N)C2c1cccc(OC(=O)c2ccco2)c1 (stereo unspecified)	n	n	n	97
CSc1nc2c(c(=O)[nH]1)C(c1cccs1)C1=C(CCCC1=O)N2 (stereo unspecified)	n	n	n	n
COc1ccc(OC)c(Nc2nc(=O)c3cccnc3s2)c1	55.7	n	x	n
CCS(=O)(=O)C1=NN2C(=N)/C(=C\c3ccc(SCc4ccco4)o3)C(=O)N=C2S1	79.7	n	x	n
Cc1ccc2nc(SCC(=O)Nc3cc(C)on3)nc(=O)n2c1	x	x	n	x
CC1C(=O)CCN(C(C)C)C1C (stereo unspecified)	n	n	n	89.8
CCCCNC(=O)c1onc(CS(=O)(=O)c2ccccn2)c1C(=O)NCCCC	x	x	n	x
Cc1ccccc1-n1c(C)cc(/C=N/Nc2ccc([N+](=O)[O-])cn2)c1C	n	n	n	n
COc1ccccc1OCCCC(=O)Nc1ccc(N2CCOCC2)cc1	n	n	n	n
CC1SC(C)C(=O)N(CC(=O)Nc2ccc3c(c2)OCO3)C1=O (stereo unspecified)	n	n	n	n
CCC1=NN2C(=N)/C(=C\c3ccc(OCCOc4ccccc4OC)cc3)C(=O)N=C2S1	x	x	n	x
O=C(CCCN1C(=O)S/C(=C/C=C/c2ccccc2)C1=O)Nc1ccc(C(=O)O)cc1	x	x	n	x
CCOC(=O)CC1=CSC2=NS(=O)(=O)CCN12	74	n	n	n
O=C(CC1SC(N2CCCCC2)=NC1=O)Nc1cccc(C(=O)Nc2ncccc2O)c1 (stereo unspecified)	x	x	n	x
S=c1[nH]nc(-c2ccccc2)n1/N=C/c1ccc(-c2ccccc2Cl)o1	63.9	n	n	n
SMILES	Mcl1-Noxa inh	Mcl-1 Bim block	MCL1 BIM primary	Mcl1 Bid PPI
Cc1cc(C(=O)Nc2cccc(S(=O)(=O)N3CCCCC3)c2)c2ccccc2n1	65	n	n	n
Cc1ccc(NCC(=O)c2ccccc2)cc1Cl	n	n	n	n
O=C(CSc1ccsc1[N+](=O)[O-])Nc1cc(F)ccc1F	103.9	n	x	n
COc1ccc2[nH]c(=O)c(CN(C(=O)C3CCCO3)c3ccc(C)c(C)c3)cc2c1 (stereo unspecified)	n	x	n	100.4
S=c1[nH]nc(-c2cccc(Cl)c2)n1/N=C/c1ccc(-c2ccccc2Br)o1	72.3	x	n	n
O=C(CSc1nnc(-c2ccc(O)cc2)o1)NNC(=O)c1ccncc1	x	x	n	x
Cc1cccc(OCC(=O)Nc2ccc(N3CCCC3)cc2)c1C	62	n	n	n
CCOc1ccccc1OCCCC(=O)NNC(=O)c1cc(C)oc1C	x	x	n	x
O=C1S/C(=C\c2ccc(O)c([N+](=O)[O-])c2)C(=O)N1c1ccccc1Cl	n	n	n	n
CCS(=O)(=O)C1=NN2C(=N)/C(=C\c3ccc(OC(=O)c4ccco4)c(Br)c3)C(=O)N=C2S1	x	x	n	x
O=C(O)c1ccc(NS(=O)(=O)c2ccc3c(c2)C2C=CCC2C(c2ccccc2F)N3)cc1 (stereo unspecified)	93	n	x	n
CC(=O)c1cc(C#N)c(SCc2ccccn2)nc1C	88	x	n	n
Cc1cccn2c(=O)c(C=O)c(Cl)nc12	n	x	n	51
CCOc1cc(/C=N/Nc2nncc(-c3ccccc3)n2)ccc1O	n	n	n	n
COc1ccc2[nH]cc(CCNS(=O)(=O)c3ccccc3)c2c1	n	n	n	n
CCN(CC)c1ccc(NC(=O)OC)cc1	68.5	n	n	n
CSCCC(NS(=O)(=O)c1cccc(C(F)(F)F)c1)C(=O)Nc1ccccc1N1CCCC1 (stereo unspecified)	x	x	n	x
O=C(Nc1nccs1)c1ccc(COc2c(F)c(F)cc(F)c2F)cc1	x	x	n	x
COC(=O)c1cccc(-n2sc3ccccc3c2=O)c1	x	x	n	x
COc1ccccc1NC(=O)CSc1nnnn1-c1ccc(F)cc1	x	x	n	x
C=C(C)C(=O)Nc1cccc(C2=NOC3(C2)C[C@@H](C(N)=O)N(C(=O)c2ccc(Cl)cc2)C3)c1 (stereo partly specified)	75.1	x	n	n
COc1cc(O)oc1C=Nc1ccc(C(F)(F)F)cc1	63.6	n	n	n
O=C(NC1CCCC1)c1csc2c1CCCC2	n	n	n	100
COc1cc(/C=N/Nc2ccc(F)cc2F)cc(OC)c1O	62	n	n	n
CCN(CC(=O)Nc1c(C(=O)OC)[nH]c2ccc(Cl)cc12)c1ccc2c(c1)OCO2	n	n	49	59
SMILES	Mcl1-Noxa inh	Mcl-1 Bim block	MCL1 BIM primary	Mcl1 Bid PPI
COCCN(C(=O)Nc1ccc(OC)cc1)c1nc2ccccc2s1	x	x	n	x
O=C(O)CCCN1C(=O)/C(=C\c2ccc(-c3nc4ccccc4s3)o2)SC1=S	104.3	x	n	87.2
NS(=O)(=O)c1ccc(CCNCc2ccccc2OCc2ccc(Cl)cc2)cc1	x	x	n	x
CC1C(c2ccccc2)N(C)CCC12NC(=O)NC2=O (stereo unspecified)	n	n	n	88.1
CC1(C)CC(=O)N(c2ccc(Cl)cc2Cl)C(=O)C1	x	x	n	x
Cc1ccnc(Nc2nc(-c3ccccc3)cs2)c1	x	x	n	x
O=C(CN1C(=O)S/C(=C\C=C\c2ccccc2)C1=O)Nc1ccc(O)cc1	55	n	n	n
Cc1ccc(-n2nnc(-c3ccnc4ccccc34)n2)cc1	n	n	n	n
CCCc1nc2c(C)ccc(C)c2c(N)c1CC	n	n	n	58.3
CCn1c(C(=O)NC(C)c2ccc3c(c2)OCCO3)cc2sccc21 (stereo unspecified)	n	n	n	n
O=C(CC1C(=O)NCCN1Cc1ccccc1)NCCCOc1cccnc1 (stereo unspecified)	x	x	n	x
CCCN(C(=O)Cc1c(C(=O)O)n(C)c2ccccc12)c1cccc(C)c1	x	x	n	x
C=CCNC(=O)NC(=O)CN1C(=O)NC(c2ccccc2)(c2ccccc2)C1=O	x	x	n	x
COc1ccc(-c2csc(Nc3ccc(S(N)(=O)=O)cc3)n2)cc1OC	51.0	n	n	n
Cc1ccc(/C=C/C(=O)Nc2ccc(S(=O)(=O)Nc3onc(C)c3C)cc2)cc1	x	x	n	x
C/C=C(/C)C(=O)Nc1cccc(C2=NOC3(C2)C[C@H](C(N)=O)N(C(=O)c2ccc(Cl)cc2)C3)c1 (stereo partly specified)	n	x	n	n
NCCCC[C@@H]1NC(=O)c2cc([N+](=O)[O-])cc(I)c2SC[C@@H](C(N)=O)NC(=O)[C@H](Cc2ccc(O)cc2)NC1=O	54	n	n	n
